Measured values taken from the OligoGym collection.

target: FABP1; assay: pooled miR-30 sensor sort-seq; sequence = guide strand; settings: shRNA
Note: reference of the scale not given here.

| Sequence | sensor-assay potency score (higher = more potent) |
| --- | --- |
| TCGTTTTGGATCACTTTGGACC | -1.43 |
| ATTCTCTTGAAGACAATGTCAC | -0.0218 |
| TTCCTGGCTCTGCAGTTGGTAC | -1.83 |
| TCTTGAAGACAATGTCACCCAA | 0.0461 |
| TTTGAAAGTTGTCACCAGTTTA | -0.997 |

target: FABP9; assay: as above; settings: shRNA

| Sequence | sensor-assay potency score (higher = more potent) |
| --- | --- |
| TAGTGTCCTGGAAAGAACTTTC | -1.06 |
| TTTACTTTCCGGTTGTCTGCTG | 0.767 |
| TTGATTGTTGTCTCTTTGCCAA | -0.728 |
| TTAGTGTCCTGGAAAGAACTTT | -0.461 |
| TTTTGGACGTGAATCATTGAGC | -0.43 |
